Eleven molecules from ChEMBL document CHEMBL3988442, “University of Dundee, Small-Polar-MMV Screening Library” (2021) can be followed below.

Holding throughout (design): scale not given: direction of the effect not stated beside the values
Test [1] addresses Protein translocase subunit SecA (Escherichia coli (strain K12)) (UniProt P10408). As to the kind of experiment: Assay to Identify E. coli SecA ATPase Inhibitors. Format: functional. The following applies: 30 µM.
Test [2] addresses T1, Ubiquitin-activating enzyme e1, putative (Leishmania donovani (strain BPK282A1)) (UniProt E9BSI1).
T1 sequence (whole entry): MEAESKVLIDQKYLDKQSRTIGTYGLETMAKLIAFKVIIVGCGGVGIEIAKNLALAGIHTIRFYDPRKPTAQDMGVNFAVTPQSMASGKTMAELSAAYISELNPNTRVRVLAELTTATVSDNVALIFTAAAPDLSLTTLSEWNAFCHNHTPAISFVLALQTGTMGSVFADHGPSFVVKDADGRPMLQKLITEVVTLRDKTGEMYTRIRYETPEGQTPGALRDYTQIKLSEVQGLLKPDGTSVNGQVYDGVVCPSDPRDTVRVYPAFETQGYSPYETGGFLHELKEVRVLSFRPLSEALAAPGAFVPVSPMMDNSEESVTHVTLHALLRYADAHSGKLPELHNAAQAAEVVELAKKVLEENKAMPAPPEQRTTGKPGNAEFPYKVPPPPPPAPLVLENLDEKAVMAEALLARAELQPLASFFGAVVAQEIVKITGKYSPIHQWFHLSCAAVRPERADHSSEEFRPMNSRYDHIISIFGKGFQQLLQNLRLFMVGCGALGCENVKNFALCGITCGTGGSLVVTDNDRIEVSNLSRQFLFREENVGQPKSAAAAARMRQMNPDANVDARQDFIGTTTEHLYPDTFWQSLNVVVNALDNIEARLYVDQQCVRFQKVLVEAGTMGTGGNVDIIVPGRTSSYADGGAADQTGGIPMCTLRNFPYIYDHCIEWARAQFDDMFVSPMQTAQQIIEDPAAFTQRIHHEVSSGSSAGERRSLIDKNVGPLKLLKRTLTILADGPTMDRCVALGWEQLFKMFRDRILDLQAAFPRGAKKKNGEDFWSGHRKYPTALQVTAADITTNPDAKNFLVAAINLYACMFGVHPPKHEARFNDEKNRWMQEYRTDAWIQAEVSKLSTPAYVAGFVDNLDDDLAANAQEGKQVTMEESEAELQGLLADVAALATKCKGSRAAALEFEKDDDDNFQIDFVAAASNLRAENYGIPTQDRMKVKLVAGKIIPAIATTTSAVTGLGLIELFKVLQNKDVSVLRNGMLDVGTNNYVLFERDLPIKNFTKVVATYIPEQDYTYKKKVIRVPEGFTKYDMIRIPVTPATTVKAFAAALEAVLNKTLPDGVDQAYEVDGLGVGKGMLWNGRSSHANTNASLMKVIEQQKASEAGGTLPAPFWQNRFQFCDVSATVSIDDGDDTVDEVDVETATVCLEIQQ
As to the kind of experiment: Leishmania donovani Ubiquitin Activating Enzyme (LdE1). The format is functional. The note with it: 30 µM.

For test [3], the target named is AMP-activated protein kinase, AMPK (Homo sapiens) (UniProt P54646+O43741+P54619+Q9UGJ0+Q9Y478+Q13131+Q9UGI9). As to the kind of experiment: AMP-dependent Kinase enzyme assay. An in vitro enzyme assay that detects ADP turnover that is directly proportional to AMPK activity. This uses naive AMPK that is activated during the assay with MK-8722. Format: functional. The following applies: 30 µM.

Test [4] concerns the target Sialic acid-binding Ig-like lectin 9 (Homo sapiens) (UniProt Q9Y336). Description: Hs-Siglec9 ALPHAscreen SOP 20170721. The following applies: 10 µM. Background: In Alpha technology, singlet oxygen from a donor bead excites a nearby acceptor bead.
The next test has as its system Trypanosoma cruzi. Description: Trypanosoma cruzi phosphomannomutase and mannose-1-phosphate guanylyltransferase assay. The note with it: 10 µM. Format: functional.
Test [5] concerns the target T2, Arginase-2, mitochondrial (Homo sapiens) (UniProt P78540).
T2 sequence (whole entry): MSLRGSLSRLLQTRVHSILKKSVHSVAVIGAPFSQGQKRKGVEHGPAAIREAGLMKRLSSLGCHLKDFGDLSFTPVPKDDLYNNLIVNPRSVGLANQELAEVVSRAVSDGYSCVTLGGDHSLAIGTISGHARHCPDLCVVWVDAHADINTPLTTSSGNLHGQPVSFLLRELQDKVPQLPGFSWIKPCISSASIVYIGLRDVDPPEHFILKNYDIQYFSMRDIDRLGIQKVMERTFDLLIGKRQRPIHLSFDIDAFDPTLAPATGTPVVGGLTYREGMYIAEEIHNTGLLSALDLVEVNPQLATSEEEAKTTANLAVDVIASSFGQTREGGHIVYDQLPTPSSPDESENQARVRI
Description: in vitro enzyme assay to detect the production of urea directly proportional to the activity of Arginase II. Note: in the data most compounds retested in dose-response had high values. The format is functional. The note with it: 33.3 µM.

Test [6] deals with T3, Proteasome subunit beta (Trypanosoma cruzi) (UniProt O96673).
T3 sequence (whole entry): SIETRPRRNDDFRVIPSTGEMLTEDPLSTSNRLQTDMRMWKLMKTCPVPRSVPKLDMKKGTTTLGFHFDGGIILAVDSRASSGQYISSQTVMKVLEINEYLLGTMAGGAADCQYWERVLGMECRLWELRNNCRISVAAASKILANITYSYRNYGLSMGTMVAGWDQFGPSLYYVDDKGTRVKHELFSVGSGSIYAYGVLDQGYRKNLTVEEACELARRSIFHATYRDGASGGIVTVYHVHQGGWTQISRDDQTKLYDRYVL
Description: Trypanosoma cruzi proteasome chymotrypsin-like activity (TcProtChymo) assay. Note: in the data most compounds retested in dose-response had high values. The format is functional. The note with it: 9.37 µM.

The next test is filed under the species Homo sapiens. As to the kind of experiment: To identify inhibition of the IFN signalling (Jak-Stat) pathway via expression of an eGFP reporter gene under the control of an IFN-stimulated response element (ISRE) containing MxA promoter. Format: functional. The following applies: 30 µM. On the technique in general: Reporter assays use an easily measured gene product as a stand-in for the process of interest.

The target of test [7] is T4, Tyrosyl-tRNA synthetase, putative (Trypanosoma cruzi (strain CL Brener)) (UniProt Q4DSP6).
T4 sequence (whole entry): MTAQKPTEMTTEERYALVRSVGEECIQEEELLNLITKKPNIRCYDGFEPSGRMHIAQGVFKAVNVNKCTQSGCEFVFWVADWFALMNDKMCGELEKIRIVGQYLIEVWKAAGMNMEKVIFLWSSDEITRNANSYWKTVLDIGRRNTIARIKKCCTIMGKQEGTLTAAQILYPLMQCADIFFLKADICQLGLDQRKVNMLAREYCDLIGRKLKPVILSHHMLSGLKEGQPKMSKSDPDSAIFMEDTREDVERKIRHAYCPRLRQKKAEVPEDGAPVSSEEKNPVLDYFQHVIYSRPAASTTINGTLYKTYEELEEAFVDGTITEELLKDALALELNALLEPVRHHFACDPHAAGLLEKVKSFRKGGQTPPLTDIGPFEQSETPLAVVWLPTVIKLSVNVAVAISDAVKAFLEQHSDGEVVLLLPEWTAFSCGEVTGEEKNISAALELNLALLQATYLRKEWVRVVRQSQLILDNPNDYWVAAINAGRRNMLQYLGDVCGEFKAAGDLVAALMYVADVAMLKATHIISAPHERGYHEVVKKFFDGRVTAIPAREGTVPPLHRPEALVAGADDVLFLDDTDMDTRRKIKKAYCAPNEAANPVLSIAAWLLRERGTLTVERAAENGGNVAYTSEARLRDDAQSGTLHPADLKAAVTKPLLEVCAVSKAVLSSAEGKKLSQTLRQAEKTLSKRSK
As to the kind of experiment: Trypanosoma cruzi tyrosyl tRNA synthetase (TcYRS) _High Tyrosine SOP. Note: in the data most compounds retested in dose-response had high values. Format: functional. The following applies: 30 µM.

Test [8] addresses T4, Tyrosyl-tRNA synthetase, putative (Trypanosoma cruzi (strain CL Brener)). Description: Trypanosoma cruzi tyrosyl tRNA synthetase (TcYRS) SOP. The format is functional. The following applies: 30 µM.
Test [9] deals with Chromo domain-containing protein 1 (Saccharomyces cerevisiae (strain ATCC 204508 / S288c) (Baker's yeast)) (UniProt P32657). As to the kind of experiment: ScCHD-1 Enzyme Inhibition Assay. Note: in the data most compounds retested in dose-response had high values. The note with it: 30 µM. Format: functional.
Chain of Chromo domain-containing protein 1 (Saccharomyces cerevisiae (strain ATCC 204508 / S288c) (Baker's yeast)) (P32657 whole entry, the tested form may be a part): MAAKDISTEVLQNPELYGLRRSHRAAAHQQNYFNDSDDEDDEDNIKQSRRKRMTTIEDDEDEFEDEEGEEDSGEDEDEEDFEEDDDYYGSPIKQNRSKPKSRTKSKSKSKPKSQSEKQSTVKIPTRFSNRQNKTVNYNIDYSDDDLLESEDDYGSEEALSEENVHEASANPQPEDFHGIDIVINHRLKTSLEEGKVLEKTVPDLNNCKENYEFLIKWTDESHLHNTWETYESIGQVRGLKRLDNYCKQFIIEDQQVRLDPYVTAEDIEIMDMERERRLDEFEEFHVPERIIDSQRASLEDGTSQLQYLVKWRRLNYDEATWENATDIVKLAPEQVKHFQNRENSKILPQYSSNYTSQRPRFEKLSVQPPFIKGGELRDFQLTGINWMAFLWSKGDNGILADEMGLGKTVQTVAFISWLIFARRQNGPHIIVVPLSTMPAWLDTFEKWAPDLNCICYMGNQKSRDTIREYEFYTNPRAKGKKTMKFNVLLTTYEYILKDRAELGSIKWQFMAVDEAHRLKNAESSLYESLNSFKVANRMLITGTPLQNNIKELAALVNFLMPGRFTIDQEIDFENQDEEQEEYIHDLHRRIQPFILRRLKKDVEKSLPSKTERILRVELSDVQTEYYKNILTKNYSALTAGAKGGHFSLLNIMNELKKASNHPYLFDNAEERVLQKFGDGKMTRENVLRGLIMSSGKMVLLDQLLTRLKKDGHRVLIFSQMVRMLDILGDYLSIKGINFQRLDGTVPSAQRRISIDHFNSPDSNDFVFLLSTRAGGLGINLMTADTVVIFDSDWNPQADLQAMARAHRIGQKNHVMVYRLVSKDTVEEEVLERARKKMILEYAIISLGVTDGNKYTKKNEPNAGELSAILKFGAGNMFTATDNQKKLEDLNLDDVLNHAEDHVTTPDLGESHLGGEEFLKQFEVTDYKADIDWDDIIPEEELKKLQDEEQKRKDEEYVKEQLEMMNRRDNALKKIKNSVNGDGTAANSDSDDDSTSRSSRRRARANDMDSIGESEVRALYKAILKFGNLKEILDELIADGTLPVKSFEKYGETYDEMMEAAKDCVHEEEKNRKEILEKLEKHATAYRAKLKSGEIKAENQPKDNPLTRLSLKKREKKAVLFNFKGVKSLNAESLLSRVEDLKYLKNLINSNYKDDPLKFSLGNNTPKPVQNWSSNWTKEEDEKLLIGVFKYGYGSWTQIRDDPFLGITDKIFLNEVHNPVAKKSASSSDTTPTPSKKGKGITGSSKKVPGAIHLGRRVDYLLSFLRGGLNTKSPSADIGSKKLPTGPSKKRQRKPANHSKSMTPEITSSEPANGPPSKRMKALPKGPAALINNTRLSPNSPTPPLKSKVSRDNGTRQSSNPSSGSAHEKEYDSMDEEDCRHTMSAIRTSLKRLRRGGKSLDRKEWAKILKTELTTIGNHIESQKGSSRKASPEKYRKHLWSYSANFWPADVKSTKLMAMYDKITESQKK

For some of these results: Results with a measured potency or affinity are listed apart.

Chain of Sialic acid-binding Ig-like lectin 9 (Homo sapiens) (Q9Y336 whole entry): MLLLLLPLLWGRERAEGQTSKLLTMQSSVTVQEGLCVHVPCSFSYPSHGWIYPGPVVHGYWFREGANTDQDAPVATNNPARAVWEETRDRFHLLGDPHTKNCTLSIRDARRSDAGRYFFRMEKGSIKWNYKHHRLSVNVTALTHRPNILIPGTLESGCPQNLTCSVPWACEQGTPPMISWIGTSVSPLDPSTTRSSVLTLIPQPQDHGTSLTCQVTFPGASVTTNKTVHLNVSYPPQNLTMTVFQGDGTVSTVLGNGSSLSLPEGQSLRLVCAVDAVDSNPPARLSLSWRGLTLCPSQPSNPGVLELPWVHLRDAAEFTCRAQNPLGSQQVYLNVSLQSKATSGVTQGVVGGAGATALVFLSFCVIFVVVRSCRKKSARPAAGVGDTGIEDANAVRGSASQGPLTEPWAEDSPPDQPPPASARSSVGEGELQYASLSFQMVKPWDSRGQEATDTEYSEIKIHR
Chain of Protein translocase subunit SecA (Escherichia coli (strain K12)) (P10408 whole entry): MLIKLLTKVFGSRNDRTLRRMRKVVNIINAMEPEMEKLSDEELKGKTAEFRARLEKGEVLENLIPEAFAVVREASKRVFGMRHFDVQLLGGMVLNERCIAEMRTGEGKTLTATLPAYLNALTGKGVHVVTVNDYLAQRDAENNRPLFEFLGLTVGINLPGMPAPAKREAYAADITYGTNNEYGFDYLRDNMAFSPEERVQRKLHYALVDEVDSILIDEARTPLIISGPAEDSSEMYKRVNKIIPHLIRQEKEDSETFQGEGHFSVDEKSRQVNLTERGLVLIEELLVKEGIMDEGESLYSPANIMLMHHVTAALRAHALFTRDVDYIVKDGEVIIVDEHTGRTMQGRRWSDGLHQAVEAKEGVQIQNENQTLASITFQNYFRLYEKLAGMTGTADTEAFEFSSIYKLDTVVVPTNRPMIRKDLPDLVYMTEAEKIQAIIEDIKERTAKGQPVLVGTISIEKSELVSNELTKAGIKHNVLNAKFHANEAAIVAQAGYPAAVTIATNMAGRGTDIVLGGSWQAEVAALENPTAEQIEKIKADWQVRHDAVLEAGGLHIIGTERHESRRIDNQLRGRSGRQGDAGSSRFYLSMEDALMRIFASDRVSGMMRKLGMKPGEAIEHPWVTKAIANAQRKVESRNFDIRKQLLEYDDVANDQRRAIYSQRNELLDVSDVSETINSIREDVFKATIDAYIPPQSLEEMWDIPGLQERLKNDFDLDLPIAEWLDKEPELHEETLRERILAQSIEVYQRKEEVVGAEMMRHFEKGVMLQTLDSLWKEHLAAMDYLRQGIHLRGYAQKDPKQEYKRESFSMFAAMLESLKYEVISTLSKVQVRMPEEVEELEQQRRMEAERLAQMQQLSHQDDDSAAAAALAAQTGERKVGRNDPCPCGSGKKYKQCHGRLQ

Take `Cc1nn(C)c2c(=O)n(CC(=O)Nc3cc(Cl)cc(Cl)c3)nnc12`: the Percent Effect in [1] is 0.37%; in test [2] it was 12%; in test [3] it was 0.0353%; in [4] it was 1.72%; with Trypanosoma cruzi, -6.29%; in test [5], -1.58%. For the same molecule, the Percent Effect in [6] is 19.6%; in the test filed under Homo sapiens it was 12.4%; in [7], 2.12%; in test [8], 10.3%; in test [9], -8.24%.
For `CCn1nc(C)c(CCn2ccnc2-c2cc3n(n2)CCCNC3)c1C`, the Percent Effect is -3.39% in [1]; 2.67% in test [2]; 0.691% in test [3]; 0.912% in test [4]; -3.02% in the test on Trypanosoma cruzi; 4.17% in test [5]. Moreover, the Percent Effect is 8.2% in [6]; 12.4% in the test filed under Homo sapiens; 2.73% in test [7]; 8.64% in test [8]; -6.3% in [9].
With `N#Cc1cnn(-c2ccc(C(=O)Nc3ccccn3)cc2)c1N`, the Percent Effect was -1.12% in test [1]; 17.7% in test [2]; 3.05% in test [3]; -10.6% in test [4]; 7.65% in the test on Trypanosoma cruzi; -6.46% in test [5]. Moreover, the Percent Effect in test [6] is 19.7%; in the test listed under Homo sapiens, 8.19%; in test [7], 13.3%; in test [8] it was 29.1%; in test [9], -3.72%.
For the molecule `Cc1noc2ncc(C(=O)N3CCCC3c3cnn(C)c3)cc12` (stereo unspecified), the Percent Effect in [1] was -1.99%; in test [2], 2.53%; in [3] it was -1.98%; in test [4], -2%; in the test on Trypanosoma cruzi it was -2.17%; in test [5], -3.42%. The Percent Effect in [6] was 3.52%; in the test listed under Homo sapiens, 12%; in test [7], -3.45%; in test [8], -1.27%; in test [9], -2.49%.
On to `Cc1cc(CN(C)C(=O)c2cc3c([nH]c2=O)CCCC3=O)no1`, for which the Percent Effect was -5.46% in test [1]; 5.41% in [2]; -1.63% in test [3]; -1.13% in test [4]; -7.52% with Trypanosoma cruzi; 5.73% in test [5]. Further, the Percent Effect in test [6] is -5.57%; in the test filed under Homo sapiens, 18%; in test [7] it was 0.99%; in test [8], 6.1%; in test [9], -0.0983%.
Turning to `O=C1CCC(C(=O)NCc2nncn2-c2ccccc2)CN1` (stereo unspecified), the Percent Effect in [1] was -6.76%; in test [2] it was 10.8%; in [3] it was -10.2%; in test [4], 20.8%; with Trypanosoma cruzi, 3.68%; in [5], -7.21%. Also, the Percent Effect in test [6] was 1.8%; in the test listed under Homo sapiens it was 7.93%; in test [7] it was 2.46%; in test [8], 23.5%; in [9], -12.7%.
As to `COCCOc1ccccc1CNCc1c(C)nn(C)c1N(C)C`, the Percent Effect is -4.61% in test [1]; 8.11% in [2]; -17.4% in [3]; -0.683% in test [4]; -2.92% with Trypanosoma cruzi; -0.802% in test [5]. The Percent Effect in test [6] is 1.26%; in the test listed under Homo sapiens, -12%; in [7], 5.42%; in test [8] it was 11.1%; in test [9] it was -4.5%.
As for `CC(C)c1nc(C(=O)N2CCOCC2CC(=O)c2ccco2)c[nH]1` (stereo unspecified), the Percent Effect was 2.93% in [1]; -2.63% in [2]; 4.64% in [3]; 2.67% in test [4]; 0.682% in the test with Trypanosoma cruzi; 0% in test [5]. For the same molecule, the Percent Effect is 8.92% in test [6]; -8.33% in the test listed under Homo sapiens; 5.32% in test [7]; 0% in [8]; 1.37% in [9].
Take `COc1cccc(CNc2nc(O)cc(C3CC(=O)N(C)C3)n2)c1` (stereo unspecified): the Percent Effect in test [1] was 1.85%; in [2], 12.2%; in [3] it was 4.37%; in test [4], 1.72%; in the test on Trypanosoma cruzi, -4.35%; in test [5] it was 2.09%. Moreover, the Percent Effect is 16.7% in [6]; 14.9% in the test listed under Homo sapiens; 5.38% in test [7]; -1.3% in test [8]; -11.6% in test [9].
As to `COc1ccccc1[C@@H]1CN(Cc2cc(C(C)(C)C)[nH]n2)C[C@H]1C(=O)O`, the Percent Effect in test [1] is -3.72%; in test [2], 18.1%; in [3], -4.78%; in [4], 2.73%; in the test with Trypanosoma cruzi, 4.18%; in [5], 5.3%. Moreover, the Percent Effect was 20.2% in test [6]; 0.766% in the test filed under Homo sapiens; 5.26% in test [7]; 10.3% in test [8]; -3.34% in [9].
As for `O=C(CCc1nccs1)N1CCN(c2ccc(Br)cn2)CC1`, the Percent Effect is -7.37% in [1]; 7.79% in test [2]; 14.3% in test [3]; -8.09% in test [4]; -1.27% with Trypanosoma cruzi; -1.05% in test [5]. Further, the Percent Effect was -4.12% in test [6]; 31.4% in the test listed under Homo sapiens; 2.86% in test [7]; 7.06% in test [8]; -21.6% in test [9].
